# Bioassay records deposited in PubChem by National Center for Advancing Translational Sciences (NCATS).
# Mito fusion act: qHTS Assay for Small Molecule Inhibitors of Mitochondrial Division or Activators of Mitochondrial Fusion | S. cerevisiae fusion-defective mutant growth rescue, CellTiterGlo 48 h | Potency, µM (highest dose often 46.1 µM), for the others: at the top dose growth rescue (activation), actives largely listed as activators | 320,000 compounds, 0.23% hits; further: % of control where 0% means no effect; nearly all actives have a fitted effect of over 45% in size
#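 Luminescent cell viability in 1536-well qHTS format served as the measure of rescued growth in ts fusion-mutant S. cerevisiae cultured on non-fermentable YPEG for 48 hours at 37C.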
# MCF10A rerep: A quantitative high throughput screen for small molecules that induce DNA re-replication in MCF 10a normal breast cells; MCF 10A DNA re-replication, Hoechst nuclear intensity, 48 h; AID 624296, 2012; 350,000 compounds, 2.9% hits; Potency, µM (highest dose often 46.1 µM), without a hit: at the top dose activity, positive = re-replication, hits mostly activators; further: % of control where 0% means no effect; nearly all actives have a fitted effect of over 50% in size
# A-T KAP1 phos: qHTS Assay for Identifying a Potential Treatment of Ataxia-Telangiectasia | F2112 A-T fibroblasts, KAP-1 phosphorylation AlphaLISA; neocarzinostatin DNA damage 30 min before lysis | Potency, µM (series often up to 57.5 µM), inactives show at the top dose activation, usual class: activators | 320,000 compounds, 0.19% hits | AID 485349, 2010; further: % of control where 0% means no effect; nearly all actives have a fitted effect of over 45% in size
#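 hTERT-immortalized A-T patient fibroblasts (F2112), 500 cells/well in OPTI-MEM, 1% FBS, got compounds for 60 min, then NCS for 30 min at 37C. Lysates were then assayed for phospho-KAP-1 by AlphaLISA (anti-pKAP1 donor, anti-KAP1 acceptor beads), 6 hr at 25C.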
# SW480 rerep: A quantitative high throughput screen for small molecules that induce DNA re-replication in SW480 colon adenocarcinoma cells; SW480 DNA re-replication, Hoechst DNA content imaging, 48 h; Potency, µM (top dose mostly 46.1 µM), for inactives: at the highest dose re-replication activation, actives largely listed as activators; 340,000 compounds, 1.8% hits; AID 624297, 2012; further: % of control where 0% means no effect; nearly all actives have a fitted effect of over 55% in size
#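 Readout is total intensity of Hoechst-stained nuclei, excited at 405 nm and collected at 500-530 nm. Compound treatment lasted 48 hr at 37 C in 5% CO2 before staining.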
# a7 integrin act: qHTS for Activators of Integrin-Mediated Alleviation for Muscular Dystrophy; alpha7betagal myoblasts, beta-gal FDG fluorescence, 48 h; Potency, µM (series often up to 38.3 µM), without a hit: at the highest dose activation, most hits filed as activators; 350,000 compounds, 0.064% hits; AID 624291, 2012;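 further: 100% = response of the positive control SU9516; nearly all actives have a fitted effect of over 60% in size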
#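 Alpha7betagal+/- myoblasts (passage 13) were plated 16-24 hr, then exposed to compounds (1:260 dilution of DMSO stock) for 48 hours at 37C. After MPER lysis, β-galactosidase reporter activity was read as FDG fluorescence (ex 480/em 540) after 30 minutes.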
# Starred values were filed as active, the others as inactive; ? = inconclusive; . = not tested or not shown; [ ] = another dose, or the depositor's remark. Rows were chosen to be rich in hits. Some 4.2% of all compounds tested hit in one or more screens of this group. The call rests on the fitted dose curve; in most records, active means well fitted activation curve with a large enough effect; inconclusive means small, poorly fitted or top-dose-only effect; inactive means no such curve, though single readings can be large or run the other way. Potency means the concentration at half of the fitted maximal effect.
SMILES,Mito fusion act,MCF10A rerep,A-T KAP1 phos,SW480 rerep,a7 integrin act
COc1ccc(C2=Nn3c(nnc3-c3ccccc3OC)SC2)cc1OC1CCOC1 (stereo not drawn),.,1.3µM*,-2.0%,1.03µM*,.
Cc1cccc(NC(=O)CC(=O)Nc2cccc(C)c2)c1,0.2%,-21.1%,-12.3%,-0.8%,?
COc1ccc(CCn2c(=N)c(C(=O)NCC3CCCO3)cc3c(=O)n4ccccc4nc32)cc1OC (stereo not drawn),2.2%,2.7%,7.9%,?,-23.7%
CN(C)CCCN(C(=O)c1ccc(S(=O)(=O)N2CCc3ccccc3C2)cc1)c1nc2c(F)cc(F)cc2s1,-10.8%,14.7%,-4.4%,3.66µM*,-27.1%
O=C(c1ccc(Cl)cc1)N1CCN(c2ccc([N+](=O)[O-])c3ncccc23)CC1,23.1µM*,.,.,.,.
O=C(NCCN1C(=O)S/C(=C\c2ccc(Cl)c(Cl)c2)C1=O)c1ccc2c(c1)C(=O)N(Cc1ccncc1)C2=O,-0.1%,16.4µM*,1.7%,-2.1%,-30.8%
COc1cc(/C=C/c2ccc3cccc(O)c3n2)cc(OC)c1OC,30.3%,?,10.4%,17.3%,-70.2%
CC(=O)Nc1ccc(C(=O)OCc2ccc(Br)cc2)cc1,15.8µM*,?,5.5%,4.3%,6.6%
CCn1c2ccccc2nc2cc3c(cc21)c(Cl)c(=O)c1ccccc13,.,.,.,.,-60.5%
COc1ccc(C2=Nn3c(nnc3-c3ccccc3Cl)SC2)cc1OCC1CC1,.,?,-6.9%,16.4µM*,.
Fc1ccc(/C=C\c2nccc3c2[nH]c2ccccc23)cc1,2.7%,6.51µM*,8.6%,18.4µM*,-43.0%
CN(CCCN1CCOCC1)Cc1cn(C)nc1-c1ccccc1F,-16.3%,-0.6%,-4.6%,-2.0%,11.7%
COc1ccc(C2c3c(ncn(CCCO)c3=N)Oc3ccc4ccccc4c32)cc1 (stereo not drawn),?,?,36.8%,?,-52.8%
CN1CCCC1CCNc1ccc2sc3ccccc3c(=O)c2c1 (stereo not drawn),.,-14.2%,.,?,-45.9%
COc1ccc(NC(=O)Cn2c([N+](=O)[O-])cnc2C)c(OC)c1,.,.,.,.,9.1%
CCOC(=O)c1sc(=S)n(-c2ccc(OC)cc2)c1N,4.0%,-61.8%,-10.5%,-19.3%,1.8%
COC(=O)[C@H]1[C@H]2CC3c4[nH]c5ccccc5c4CCN3C[C@@H]2CC[C@@H]1O (stereo partly drawn),.,-2.3%[20.6 µM],.,-8.4%,.
Clc1ccccc1OCCCCN1CCNCC1,-8.9%,20.6µM*,-3.8%,-43.8%,-18.3%
C=CCN1c2ccccc2[C@]23C[C@@H](C(=O)OC)N(C(C)=O)C2=NC(C(=O)OC)=C(C(=O)OC)[C@H]13,19.0%,17.7%,12.6µM*,0.7%,-11.0%
CCNc1oc(/C=C/c2ccc(OCC)cc2)nc1C#N,-1.9%,2.59µM*,7.6%,3.26µM*,-13.1%
O=C(CSc1nnc(-c2ccccc2)c(-c2ccccc2)n1)NCc1ccco1,0.7%,18.4µM*,-3.1%,19.2%,-18.8%
CC(C)(C)c1ccc(-c2n[nH]c(=S)n2/N=C/c2ccncc2)cc1,-0.3%,?,-3.8%,0.0%,-0.5%
C/C(=C\C(=O)Nc1nccs1)c1ccccc1,-7.3%,0.3%,.,3.3%,15.8%
CC(C)(C)OC(=O)NCc1ccc(CNC(=O)c2[nH]cnc2C(=O)NC2CCN(C(=O)OC(C)(C)C)CC2)cc1,-24.8%,18.4µM*,0.1%,-7.0%,-36.1%
O=C(NC1CCCCC1)c1ccc([N+](=O)[O-])o1,11.6%,16.4µM*,-11.4%,?,-34.5%
CC(C)(C)C(=O)Oc1ccc2cc(-c3ccc4ccccc4n3)c(=O)oc2c1,-5.1%,6.51µM*,1.5%,23.1µM*,-9.1%
Cc1cccc(OCCOC(=O)c2c(-c3ccccc3)noc2C)c1,-12.7%,18.4µM*,18.1%,8.2µM*,0.0%
CC(C)C(=O)N1CCN(c2ccc(NC(=O)c3ccc([N+](=O)[O-])o3)cc2Cl)CC1,2.0%,?,2.0%,15.1%,-71.0%
CCN(CC)CCCNC(=O)c1ccc(OCC(=O)Nc2ccccc2C(F)(F)F)c(OC)c1,-0.5%,18.4µM*,4.8%,?,-59.3%
c1cc(CNc2ccc3c(c2)OCO3)ccn1,0.4%,18.5%,0.6%,-5.8%,-7.2%
